From PubChem BioAssay
Sampled rows, rich in hits. Any-hit rate of the full collection: about 1.3%.
S1P2 agonist: S1P2 receptor agonists, primary screen, cell-based. S1P2-expressing cell line, agonist reporter read-out. activation, % at 4.5 µM. 97,000 tested, 0.46% active. AID 729, 2007; in the data active means activation above about 16%
Candida biofilm: clotrimazole potentiators killing Candida biofilms, primary screen, with clotrimazole, Alamar Blue. C. albicans biofilm + clotrimazole. inhibition, % at 6 µM. 85,000 tested, 0.14% active;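 active means inhibition above 20%; inactive means inhibition below 20%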;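 further: preformed 24 hr biofilms exposed to compound for 48 hr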
S1P2 blocker: human S1P2 receptor antagonists, primary screen, cell-based; inhibition, % at 5 µM; AID 736, 2007; cell-based S1P2 antagonist assay, inhibition at 5 uM; 97,000 tested, 0.21% active; Sphingosine 1-phosphate receptor 2 (Homo sapiens), O95136; in the data active means inhibition above about 45%;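 further: CRE beta-lactamase reporter cells expressing human S1P2 stimulated with S1P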
Smad3 FoxH1 inh: Smad3/FoxH1 peptide binding inhibitors, primary screen, biochemical, TR-FRET; AID 630, 2007; inhibition, % at 25 µM; Mothers against decapentaplegic homolog 3 (Homo sapiens), P84022; TR-FRET Smad3/Dy647-FoxH1 peptide binding, europium anti-His; 88,000 tested, 0.29% active;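 active means compounds that reduce the energy-transfer binding signal between the protein and its labelled peptide by more than half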
Target sequence (P84022 whole entry, looked up): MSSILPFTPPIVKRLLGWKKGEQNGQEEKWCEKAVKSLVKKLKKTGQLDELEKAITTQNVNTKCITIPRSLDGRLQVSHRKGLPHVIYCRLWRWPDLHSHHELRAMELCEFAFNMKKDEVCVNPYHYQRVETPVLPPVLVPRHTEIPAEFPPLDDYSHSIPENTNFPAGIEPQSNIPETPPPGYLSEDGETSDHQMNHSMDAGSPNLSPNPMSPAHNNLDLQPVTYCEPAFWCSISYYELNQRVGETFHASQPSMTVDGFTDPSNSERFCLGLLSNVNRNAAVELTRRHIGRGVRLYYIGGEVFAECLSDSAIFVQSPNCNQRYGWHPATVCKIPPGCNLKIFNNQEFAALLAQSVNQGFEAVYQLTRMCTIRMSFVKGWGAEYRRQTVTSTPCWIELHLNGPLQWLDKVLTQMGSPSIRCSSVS
GALR2 agonist: GALR2 receptor agonists, primary screen, cell-based | GALR2-expressing cells, agonist activation read-out | activation, % (test concentration not listed) | 140,000 tested, 0.48% active | AID 803, 2007; in the data active means activation above about 5%, passing the limit was not always enough
GALR2 blocker: GALR2 antagonists in receptor-expressing cells, primary screen; inhibition, % at 4 µM; antagonist mode; AID 828, 2007; Galanin receptor type 2 (Homo sapiens), O43603; 140,000 tested, 0.39% active;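 further: cells stimulated with galanin 1-16 at roughly its EC80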
GALR2 ant conf: GALR2 antagonists, retest of hits, confirmation, cell-based | inhibition, % at 4 µM | AID 866, 2007 | shares compounds with GALR2 blocker | 480 tested, 60% active | GALR2-expressing cells, antagonist mode, inhibition;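 further: cells stimulated with galanin at about its EC80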
BLA inh counter: inhibitors of NFAT-driven beta-lactamase reporter, confirmation, counter-screen for GALR2 antagonist project, CHO NFAT-bla cells, FRET readout | shares compounds with GALR2 blocker | thapsigargin-stimulated | inhibition, % at 4.2 µM | 480 tested, 36% active;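 active means inhibition above the mean inhibition across tested compounds plus 3 SD, cut at about 27% in these data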
Hits are given with their value; 0 = inactive; - = no result shown. Unless noted, no stated cut-off is given here; in the data, active means inhibition above about 27%; inactive means the rest.

SMILES	S1P2 agonist	Candida biofilm	S1P2 blocker	Smad3 FoxH1 inh	GALR2 agonist	GALR2 blocker	GALR2 ant conf	BLA inh counter
Cc1ccc(NC(=O)NC(=O)N(C(C)C)S(C)(=O)=O)nc1	-	-	-	-	0	0	-	-
O=C(O)/C=C/C=C/c1ccc2c(c1)OCO2	-	-	-	0	-	-	-	-
NC(=O)c1c(-c2ccc(Cl)cc2Cl)csc1NC(=O)Cc1ccccc1	-	-	-	-	0	34	31	0
Cc1cc(C)c2c(N)c(-c3nc4ccccc4[nH]3)sc2n1	0	0	0	0	0	28	0	0
O=C(O)C[C@H]1OCC=C2C[N+]3([O-])CC[C@@]45c6ccccc6N[C@@H]4[C@@H]1[C@@H]2C[C@H]53 (some centres not stated)	-	-	-	0	-	-	-	-
CCOC(=O)/C(=C\c1cccnc1)C(=O)c1cc(C(C)=O)c(Nc2ccccc2)s1	0	0	60	0	0	54	79	71
Cc1cc(NC(=O)c2ccccc2Cl)no1	0	0	0	0	0	0	-	-
N#C/C(=C\c1ccc(Sc2nc3ccccc3[nH]2)o1)c1ccccc1	0	0	0	0	0	0	-	-
O=C(Nc1ccc(S(=O)(=O)N2CCOCC2)cc1)c1ccc(CN2CCc3ccccc3C2)cc1	0	-	85	-	0	28	46	0
N#C/C(=C/c1ccc(-c2ccc(S(N)(=O)=O)cc2)o1)c1nc2ccccc2s1	-	-	-	-	0	28	41	52
O=C(O)c1cccc(SSc2cccc(C(=O)O)c2)c1	-	-	-	0	-	-	-	-
O=C(OCn1ncc(Cl)c(Cl)c1=O)c1ccccc1Cl	0	-	84	-	0	95	93	82
CCN1CCc2c(sc(NC(=O)Nc3ccc(Cl)c(Cl)c3)c2C(N)=O)C1	-	-	-	-	0	27	0	0
CCn1nnnc1SCC(=O)NCc1cccs1	0	0	0	0	0	0	-	-
N#C/C(=C\c1ccc(Sc2ccc(Cl)cc2)o1)c1nc2ccccc2[nH]1	-	-	-	-	0	32	35	29
O=C(O)c1ccc(NC(=O)c2cccc(N3C(=O)C4C5CCC(C5)C4C3=O)c2)cc1 (configuration not stated)	-	-	-	-	0	0	-	-
CN(C)c1nc(N)nc(CSc2nc3cc(Cl)ccc3o2)n1	0	0	0	0	0	0	-	-
CC1(C)CC(=O)C2=C(C1)N(c1cccc(O)c1)C1=C(C2)C(=O)CC(C)(C)C1	0	0	0	0	0	43	0	0
COC(=O)c1ccccc1NC(=O)CSc1nc(O)cc(=O)n1C1CCCC1	0	0	0	0	0	0	-	-
Nc1nc(Nc2cccc(F)c2)nc2ccccc12	-	0	-	0	0	31	0	0
O=C1[C@@H]2[C@H](C(=O)N1CN1CCOCC1)[C@H]1[C@@H]3C=C[C@@H]([C@@H]4C(=O)N(CN5CCOCC5)C(=O)[C@@H]34)[C@@H]21	-	-	-	0	-	-	-	-
CCN(CC)c1ccc(/C=C2/SC(=O)N(C(C)C)C2=O)o1	-	-	-	-	0	45	0	0
COC(=O)c1ccccc1S(=O)(=O)N1Cc2cc([N+](=O)[O-])ccc2Oc2ccccc21	0	0	0	0	0	0	-	-
Cc1sc2ncnc(NCc3cccs3)c2c1C	0	0	0	0	0	28	0	0
Cc1sc2ncnc(OCC(=O)N3CCN(S(=O)(=O)c4ccccc4)CC3)c2c1C	0	-	0	-	0	0	-	-
SMILES	S1P2 agonist	Candida biofilm	S1P2 blocker	Smad3 FoxH1 inh	GALR2 agonist	GALR2 blocker	GALR2 ant conf	BLA inh counter
COc1cccc(-c2nnc(SCC(=O)Nc3ccc(OC)c(OC)c3)n2N)c1	0	0	0	0	0	0	-	-
O=C(OCn1ncc(Cl)c(Cl)c1=O)c1ccc(F)cc1	0	-	80	-	0	91	93	86
C[C@]1(O)CC[C@H]2[C@H]3CC=C4N5CCN=C5CC[C@@]4(C)[C@@H]3CC[C@@]21C	-	-	-	0	-	-	-	-
Nc1c(C(=O)Nc2nccs2)sc2nc(-c3cccs3)cc(C(F)(F)F)c12	0	-	0	-	0	47	0	0
O=C(N/N=C/c1cc2c3c(c1O)CCCN3CCC2)c1ccccc1O	-	-	-	-	0	32	35	0
COc1cc(/C=C2\CC/C(=C\c3cc(OC)c(O)c(OC)c3)C2=O)cc(OC)c1O	-	-	-	-	0	58	41	30
CC(C)Nc1ncnc2ccc(Br)cc12	-	-	-	-	0	38	36	0
Nn1c(CSc2nc3ccccc3o2)nnc1CSc1nc2ccccc2o1	0	0	0	0	0	0	-	-
CCOC(=O)C1=C(Cc2ccc(OC)cc2)C(=O)c2ccccc2C1=O	0	0	0	0	0	32	0	0
CC(=O)N(Cc1cc(=O)[nH]c2ccccc12)c1ccc(C)cc1	0	0	0	0	0	0	-	-
CCNC(=O)COc1ccc(C=O)cc1OC	-	-	-	-	0	66	0	0
COC(=O)[C@H]1[C@@H]2C[C@H]3c4[nH]c5ccccc5c4CCN3C[C@H]2CC[C@@H]1O	-	-	-	0	-	-	-	-
COc1ccc(NC2=Nc3cccc4cccc2c34)cc1	-	-	-	-	0	27	0	0
O=C1C2=C(Nc3cc([N+](=O)[O-])ccc3N2)O[C@@H]1c1c[nH]c2ccc(COc3ccccc3)cc12	-	-	-	0	-	-	-	-
Cc1ccnc(N2C(=O)c3cccc4c([N+](=O)[O-])ccc(c34)C2=O)c1	0	-	52	-	0	36	42	40
Cc1ccc(/C=C(\C#N)c2nc3ccccc3[nH]2)s1	0	-	0	-	0	30	34	0
Cc1c(S(=O)(=O)N2CCN(C(=O)c3ccco3)CC2)c(=O)n(C)c(=O)n1C	0	0	0	0	0	0	-	-
CCOC(=O)c1ccccc1N/C=C/C(=O)c1cccs1	-	-	-	-	0	27	27	0
Cc1ccc2nc(-c3sc4nc(C)ccc4c3N)[nH]c2c1	0	0	0	0	0	0	-	-
CCN1C(=O)C2(C(C#N)=C(N)Oc3n[nH]c(-c4ccc(Cl)cc4)c32)c2ccccc21 (configuration not stated)	0	0	0	0	0	0	-	-
CCOC(=O)C1=C(Cc2ccc(C)cc2)C(=O)c2ccccc2C1=O	0	0	0	0	0	0	-	-
CC1C/C(=C\c2cccnc2)C(=O)/C(=C/c2cccnc2)C1 (configuration not stated)	-	-	-	-	0	36	44	0
CCc1nccn1S(=O)(=O)c1cc(OC)c(Cl)cc1OC	-	-	-	-	0	0	-	-
O=C(CCl)N1N=C(c2ccco2)CC1c1cccs1 (configuration not stated)	-	-	-	-	0	29	33	0
CC1(C)CC(=O)C(C(C2=C(O)CC(C)(C)CC2=O)c2cccc(O)c2)C(=O)C1 (configuration not stated)	0	-	0	-	0	0	-	-
Cc1ccc([C@@]2(C)CC/C(=N\N=C3/CC[C@](C)(c4ccc(C)c(C)c4)c4cc(C)c(C)cc43)c3cc(C)c(C)cc32)cc1C	-	-	-	0	-	-	-	-
O=C(CSc1ccc(Cl)cc1)N1CCOCC1	0	0	0	0	0	29	0	0
